# Results: PubChem BioAssay AID720569 (National Center for Advancing Translational Sciences (NCATS), 2013)
# Some of the results follow. Records with an inconclusive call do not appear. Calls of active or inactive are those of the source. Calls come from the whole dose curve; as a rule, active = well fitted inhibition curve with a large enough effect; inconclusive = small, poorly fitted or top-dose-only effect; inactive = no such curve, though single readings can be large or run the other way.
# Test system: pyruvate kinase (Trypanosoma brucei)
# Assay: qHTS of Trypanosoma Brucei Inhibitors: Confirmatory Assay for Cherry-picked Compounds; note: nearly all actives have a fitted effect of over 70% in size
# Details: recombinant TbPYK, Kinase-Glo ATP luminescence; series mostly up to 76.9 µM
# From the text: Members of the Trypanosomatidae family of parasitic protozoans cause a spectrum of diseases throughout the tropical and subtropical world. Sleeping sickness, caused by two subspecies of Trypanosoma brucei, is endemic to areas of sub-Saharan Africa, while Chagas' disease, a manifestation of Trypanosoma cruzi infection, is prevalent throughout Central and South America. In addition, many species of Leishmania are responsible for a range of cutaneous and visceral diseases, causing ulcers, destructive lesions and kalaazar, a lethal infection of the viscera. These diseases cause severe public health and economic burdens on populations that are often already caught in a tragic cycle of poverty, poor nutrition and disease. Collectively, parasites of the trypanosomatid family infect 30 million people worldwide (~500 million live in endemic areas), and account for ~130K deaths annually. Existing treatments have developed little in the past 50 years, and suffer from toxicity, poor efficacy and resistance; the goal of this project is to develop lead drugs that will be suitable for entry into pre-clinical trials. […] Glycolysis in axenically cultured T. cruzi, representing the intracellular pathogenic stage, is also essential for these parasites. {Engel, 1987} This project aims to discover and optimize selective inhibitors of the glycolytic enzyme pyruvate kinase (PYK) from Trypanosoma brucei, the parasite that causes sleeping sickness. […] Trypanosomatid PYKs show significant differences from their human counterparts including only 47-50% sequence identity and different allosteric and activation properties.{Callens, 1992} To this end, a qHTS was done against the MLSMR to discover inhibitors. NIH Molecular Libraries Probe Production Network [MLPCN] NIH Chemical Genomics Center [NCGC] Grant: MH095452 PI Name: Malcolm Walkinshaw, University of Edinburgh
# Two uL of TbPYK/substrate buffer (columns 1-3, 5-48) are dispensed into Greiner white solid bottom 1536-well assay plates; column 4 receives only TEA buffer as 0x TbPYK controls. Compounds are then transferred via Kalypsys pin tool equipped with 1536-pin array (10 nL slotted pins, V&P Scientific, San Diego, CA). Following addition of compound, 2 uL of ADP (130 uM final concentration, all columns) is added to initiate the reaction. The plates are then incubated at room temperature for 45 minutes. Kinase-Glo Plus reagent is added (3 uL) and plates incubated for 10 minutes, before being transferred to a ViewLux high-throughput CCD imager (PerkinElmer) wherein single end-point measurements of luminescence are acquired using a clear filter. All reagents are diluted in an assay buffer consisting of 50 mM TEA (pH 7.2), 100 mM KCl, 10 mM MgCl2, 0.05% BSA and 0.01% Tween-20. All screening operations will be performed on a fully integrated robotic system (Kalypsys, San Diego, CA) containing one RX-130 and two RX-90 anthropomorphic robotic arms (Staeubli, Duncan, SC). Library plates will be screened starting from the lowest and proceeding to the highest concentration. Vehicle-only plates, with DMSO being pin-transferred to columns 5-48, will be inserted uniformly at the beginning and the end of each library in order to monitor and record any shifts in the background, which can be affected by reagent dispensers or loss in enzyme activity over time. Screening data will be corrected, normalized, and concentration-effect relationships will be derived by using publicly-available curve fitting algorithms developed in-house (http://ncgc.nih.gov/pub/openhts).
# Potency is the fitted concentration of half-maximal effect.
row,Structure (SMILES),Potency
1,O=C(CCCCCn1c(=S)[nH]c2ccsc2c1=O)NC1CCCCC1,14.1 µM (active)
2,COc1cc(C2CC(=O)N3CN(Cc4ccccc4)CSC3=C2C#N)ccc1OCc1ccccc1 (centres undefined),0.126 µM (active)
3,COc1ccc(Cc2nnc(NS(=O)(=O)Cc3ccccc3)s2)cc1,inactive
4,C=CCn1c(=S)[nH]c2scc(-c3ccco3)c2c1=O,14.1 µM (active)
5,CC(=O)N1CC[n+]2c(-c3ccc([N+](=O)[O-])cc3)csc21,1.78 µM (active)
6,CSc1c(SCc2ccccc2)cnn(Cc2ccccc2)c1=O,17.8 µM (active)
7,O=C(CSc1ccc(-c2ccco2)nn1)Nc1cccc(F)c1,15.8 µM (active)
8,N#Cc1c(N2CCCCC2)nc(N)c2c(N)nc(SCC(=O)O)cc12,31.6 µM (active)
9,COCCNC(=O)Nc1ccc2nc(-c3ccco3)c(-c3ccco3)nc2c1,11.2 µM (active)
10,Cc1ccc(/C=C/C(=O)Nc2ccc([N+](=O)[O-])c(NC(=O)/C=C/c3ccc(C)o3)c2)o1,17.8 µM (active)
11,Cc1c(C)c(C)c(S(=O)(=O)N2CCC3(CC2)OCCO3)c(C)c1C,inactive
12,Oc1c(CN2CCOCC2)ccc(CN2CCOCC2)c1O,20 µM (active)
13,O=c1ccc2c(-c3ccccc3S(=O)(=O)O)c3ccc(O)c(O)c3oc-2c1O,8.91 µM (active)
14,Cc1cc(C#N)c(SCC(N)=O)nc1-c1ccc(F)cc1,2.82 µM (active)
15,O=C1C=CC(=O)N1c1ccc(N2CCCCC2)cc1,7.08 µM (active)
16,Cc1nc2ccc(S(=O)(=O)NCC(=O)O)cc2s1,6.31 µM (active)
17,Cc1nonc1C(=O)N/N=C/c1ccc(O)cc1,15.8 µM (active)
18,O=C(CN1CCN(c2ccc(O)cc2)CC1)Nc1cc(S(=O)(=O)N2CCOCC2)ccc1Cl,14.1 µM (active)
19,O=c1[nH]c2ccccc2n2c(-c3ccccc3)nnc12,0.126 µM (active)
20,Cc1ccc(C)c2c1cc(C)c1nnc(SCC(=O)Nc3cccc(C(=O)O)c3)n12,2.24 µM (active)
21,NC(=O)c1c(Nc2nc3c(F)cccc3s2)sc2c1CCCC2,4.47 µM (active)
22,O=C(Nc1ccc(S(=O)(=O)N2CCOCC2)cc1)c1ccc2ncsc2c1,10 µM (active)
23,Cc1cccc(-n2c(N)c(C(=O)N3CCN(C)CC3)sc2=S)c1,1 µM (active)
24,c1ccc(-c2nnc3n2NC(c2ccc4c(c2)OCO4)S3)cc1 (centres undefined),0.0708 µM (active)
25,COC(=O)/C=C\C(=O)Nc1cccc([N+](=O)[O-])c1,inactive
26,O=C(CN1CCN(c2ccc(O)cc2)CC1)Nc1ccc(-c2ccccc2)cc1,28.2 µM (active)
27,COc1cccc(C(=O)Nc2ccc(N3CCCC3)cc2)c1,20 µM (active)
28,Cc1cc(C2=NNC(=Nc3ccc(S(=O)(=O)N4CCOCC4)cc3)SC2)c(C)n1CC1CCCO1 (centres undefined),11.2 µM (active)
29,CN(c1ccccc1)S(=O)(=O)c1cccc(NC(=O)Cc2ccc(Cl)cc2)c1,6.31 µM (active)
